# Compounds without any hit were thinned out: in the full panel of roughly 83,000, 20% have a hit.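 Step 1: grow cells in 96-well plates. Step 2: add test compound at a single concentration. Step 3: incubate 48 h. Step 4: record percent growth.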 A number with no mark means an inactive call. Activity calls are given as the source filed them. The calls were made as follows: active = growth percent below 10; inactive = the rest.
# Experiments:
# Assay in all cases: NCI-60 one-dose screen, 48 h (100 = growth as untreated, 0 = no growth, -100 = all killed)
# [1] = system: NCI-H322M lung; conditions: 10 µM unless noted
# [2] = system: HOP-62 NSCLC; conditions: 10 µM unless noted
# [3] = system: HOP-92 NSCLC; conditions: 10 µM unless noted
# [4] = system: NCI-H522 lung; conditions: 10 µM unless noted
# [5] = system: A549/ATCC NSCLC; conditions: 10 µM unless noted
# [6] = system: COLO 205 colon; conditions: 10 µM
# [7] = system: HT29 colon; conditions: 10 µM unless noted
# [8] = system: UACC-62 melanoma; conditions: 10 µM unless noted
# [9] = system: TK-10 renal; conditions: 10 µM unless noted
# [10] = system: MOLT-4 leukemia; conditions: 10 µM
# [11] = system: RPMI-8226 leukemia; conditions: 10 µM unless noted
# [12] = system: OVCAR-3 ovarian; conditions: 10 µM unless noted
# [13] = system: HS 578T breast; conditions: 10 µM unless noted
# [14] = system: T-47D breast; conditions: 10 µM unless noted
# [15] = system: EKVX NSCLC; conditions: 10 µM unless noted
# [16] = system: ACHN renal; conditions: 10 µM unless noted
# [17] = system: CAKI-1 renal; conditions: 10 µM unless noted
# [18] = system: NCI-H226 lung; conditions: 10 µM unless noted
# [19] = system: UO-31 renal; conditions: 10 µM unless noted
SMILES,growth [1],growth [2],growth [3],growth [4],growth [5],growth [6],growth [7],growth [8],growth [9],growth [10],growth [11],growth [12],growth [13],growth [14],growth [15],growth [16],growth [17],growth [18],growth [19]
Oc1ccc(Br)cc1CN1CCN(Cc2ccc(Cl)cc2)CC1,103%,57.6%,24.8%,-84.4% (active),62.3%,71.1%,70.2%,50.7%,106%,56.1%,16.7%,67.8%,80.9%,65.1%,,,,,
CC[C@@]1(C2O[C@@H](C3O[C@@](O)(CC)[C@H](C)C[C@@H]3C)C[C@@H]2C)CC[C@H]([C@]2(C)CCC3(C[C@H](O)[C@@H](C)[C@@H]([C@H](C)[C@@H](OC)[C@H](C)C(=O)O)O3)O2)O1 (some centres not stated),38.8%,,,,17.6%,,,,49.1%,30.8%,,11%,,30.2%,26.1%,32%,24.5%,,
Clc1ccc(SSC(Cl)(Cl)Cl)cc1,112%,106%,84.8%,107%,100%,114%,101%,116%,,99.7%,119%,108%,,114%,108%,102%,119%,110%,99.9%
OC1CCCCC1N1CCC(c2ccccc2)CC1 (configuration not stated),,,,,106%,107%,97.3%,115%,99%,79.9%,107%,106%,108%,96.8%,104%,109%,96.5%,114%,82.5%
CC[C@]12C=CCN3CC[C@@]4(c5ccc(OC)cc5N(C)[C@H]4[C@@](O)(C(=O)OC)[C@@H]1OC(=O)CCCN1CCN(CCCC(=O)O[C@@H]4[C@]5(CC)C=CCN6CC[C@@]7(c8ccc(OC)cc8N(C)[C@H]7[C@@]4(O)C(=O)OC)[C@@H]65)CC1)[C@@H]32,-88.5% (active),-82.5% (active),-63.3% (active),-79.9% (active),,-79% (active),,-87.7% (active),-87.9% (active),-62.9% (active),-55.2% (active),-85.2% (active),-61.7% (active),-68.3% (active),-88.4% (active),-83.3% (active),-97% (active),,-88.8% (active)
COc1cc(CNCCc2ccc(Cl)cc2)cc(OC)c1O,78.9%,,60.6%,16.1%,89.8%,,,61.2%,,37.3%,42.4%,61%,62.6%,,,75.6%,58.4%,,61%
CC(C)OC(=S)[S-].[Au+].c1ccc([PH+](c2ccccc2)c2ccccc2)cc1,99.4%,76%,-23% (active),-63.6% (active),84.5%,,55.7%,0.794% (active),-3.22% (active),10.9%,3.19% (active),-43% (active),15.6%,,82.9%,0.723% (active),16.7%,,21.9%
COc1ccc(C(=O)c2ccc([As]=O)cc2)cc1 (configuration not stated),-94.1% (active),-86.1% (active),-96.1% (active),-84.1% (active),,,-68.9% (active),-82.1% (active),-100% (active),-24.5% (active),-24% (active),-40.4% (active),-1.54% (active),-77.6% (active),-98.1% (active),-91.8% (active),-98.7% (active),-59.6% (active),-95% (active)
ClCCN(CCCl)C(c1ccccc1)c1ccc(Cl)cc1 (configuration not stated),,108%,57.4%,65%,88.9%,114%,63%,63.8%,81.1%,-3.35% (active),42.1%,91.9%,,103%,102%,28.9%,,75.4%,
CC(=O)O[C@H]1C[C@H](O[C@H]2[C@@H](O)C[C@H](O[C@H]3[C@@H](O)C[C@H](O[C@H]4CC[C@@]5(C)C(CCC6C5C[C@@H](O)[C@]5(C)[C@@H](C7=CC(=O)OC7)CC[C@]65O)C4)O[C@@H]3C)O[C@@H]2C)O[C@H](C)[C@H]1O[C@@H]1O[C@H](CO)[C@@H](O)[C@H](O)[C@H]1O (some centres not stated),,,-15.1% (active),,-100% (active),-74.2% (active),-86% (active),-94.3% (active),-91% (active),,-0.309% (active),-100% (active),2.41% (active),-19% (active),-98.3% (active),,-94.4% (active),-98.6% (active),-80.1% (active)
CCCC(C)(C)c1ccc2c(c1)OC(C)(C)[C@@H]1CC=C(C)C[C@@H]21,,,100%,93.2%,,107%,102%,98%,107%,95.6%,92.9%,102%,100%,,106%,105%,,98.3%,79.8%
CC(=O)Nc1ccc(Cc2ccc(NC(C)=O)cc2)cc1,108%,94.1%,45.6%,104%,,,104%,107%,106%,,98.2%,119%,121%,103%,103%,,88.9%,107%,78%
COc1cc(NCCCCCN=C(N)N)c2ncccc2c1,61.4%,45.7%,66.7%,9.47% (active),,,62.9%,,,4.38% (active),58.2%,0.151% (active),,,65.4%,105%,104%,,83.9%
O=C(N/N=C/c1ccc([N+](=O)[O-])o1)c1cc([N+](=O)[O-])cc([N+](=O)[O-])c1O,,,117%,,102%,107%,97.4%,88.9%,121%,62.8%,99.8%,113%,104%,93.5%,108%,90.6%,,97.9%,80%
NC(=O)C(Cl)Cl,94.4%,102%,,109%,,,,105%,,109%,105%,110%,117%,103%,,104%,,,94.6%
CCC(C)(C)O,,,95.3%,,108%,110%,109%,98.5%,107%,121%,106%,111%,105%,107%,98%,103%,93.6%,102%,93.8%
COC[CH2][Hg][C]#[C][Hg][CH2]COC,116%,,111%,96.9%,99.1%,,100%,106%,119%,79.8%,,113%,85.3%,91.7%,,98.7%,94.8%,,92.8%
CC(=O)O[C@@H]1C2=C(C)C3(CC3)[C@@](C)(O)C(=O)C2=C[C@@]1(C)CO,-5.44% (active),-10.1% (active),-21.1% (active),-36.6% (active),6.08% (active),,5.12% (active),,4.18% (active),,-18.8% (active),,-9.28% (active),7.72% (active),13.6%,-6.63% (active),3.26% (active),,-51% (active)
O=C1C=CC(=O)C2C1C1(Cl)C(Cl)=C(Cl)C2(Cl)C1(Cl)Cl (configuration not stated),77.2%,63.5%,15.7%,,60.6%,74.7%,76.7%,,71.5%,59.5%,67.9%,44.3%,58.2%,28%,41.3%,50.8%,51.8%,56.9%,44.9%
Cc1cccc(N=C2c3cc([N+](=O)[O-])ccc3-c3c2cc([N+](=O)[O-])cc3[N+](=O)[O-])c1,,61.7%,,,72.1%,98.5%,21.3%,77.5%,56.1%,27.5%,-8.81% (active),,101%,-25.1% (active),75.4%,59.3%,67.8%,80.1%,

# Source: PubChem BioAssay (NCI)
